Data on 40 compounds can be found in PubChem BioAssay (NCI).

This is part of a sample that, as a whole, favours compounds with a hit. Of some 83,000 tested, about 20% had one in any assay.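 Compound tested at a single concentration for 48 hours in 96-well plates; a percent growth value below 10 was scored as active.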 Values without a mark were called inactive. Activity calls are given as the source filed them.

The experiment relates to KM12 colon. Kind of experiment: NCI-60 one-dose screen, 48 h (100 = growth as untreated, 0 = no growth, -100 = all killed). Conditions: 10 µM unless noted. As for the experimental part: Growth inhibition of the KM12 human tumor cell line is measured as a screen for anti-cancer activity. Cells are grown in 96 well plates and exposed to the test compound for 48 hours. Compounds are tested at a single concentration, which is 10^-5 M for most compounds. The reported endpoint is percent growth (GI% or GIPRCNT), where numbers from 0 - 100% represent growth inhibition, and numbers from -100% - 0 represent cell death. For example, a value of 40 represents 60% growth inhibition. A value of 0 means no net growth occurred over the course of the experiment. A value of -40 indicates 40% of cells at the beginning of the experiment died by the end of the experiment. A value of -100 means all cells are dead at the end of the experiment.
NCI-60 Human Tumor Cell Lines Screen was performed using the standard one-dose NCI protocol, which is described in more detail at https://dtp.cancer.gov/discovery_development/nci-60/default.htm.
Compounds with GIPRCNT values below 10 were considered active. Activity score was based on GIPRCNT using the following formula: […]
Score is 0 for GIPRCNT values of 100 or above, 50 for GIPRCNT values of 0, and 100 for GIPRCNT values of -100.
Turning to `COc1ccc(-c2nc(-c3ccccc3)c(-c3ccccc3)[nH]2)cc1OC1CCCCC1`, the growth was 89.3%.
For `Cn1c(C(=O)c2cccc3ccccc23)nc2ccccc21`, the growth is 25.9%.
The value for `Nc1ccc(-c2ccc(-c3ccccc3N)c3[nH]c4ccccc4c23)cc1` was 23.6%.
For `NC(CCl)=NCCC[C@H](N)C(=O)O` the value was 106%; for `COc1cc(C(=O)NN=C2c3ccccc3-c3ccccc32)cc(OC)c1OC`, 29.3%.
In the case of `CC(C)(C)c1ccc(C2CC(=O)C3=C(C2)Nc2ccccc2N(C(=O)c2ccccc2Cl)C3c2ccc(F)cc2)cc1` (stereo not given), the growth is 9.1% (active).
For `COc1ccc(-c2nnc(COc3ccc(C(=O)/C=C/c4ccco4)cc3)o2)cc1` the value was 18.2%; for `Cc1ccc(CN2CCC(C(=O)Nc3ccc(-c4cc5ccccc5[nH]4)cc3)CC2)o1`, 24.4%.
The value for `CNCCNc1nc2ccccc2c2c(=O)c3cccc(C)c3sc12` was -29.9% (active).
With `CCN(CC)c1cc(C)c2cc(NC(=O)c3cccc(OC)c3)ccc2n1`, the growth was 88.5%.
The value for `COC(=O)/C(CCC=C(C)C)=C1\[C@@H](OC(C)=O)C[C@@]2(C)[C@H]1C[C@@H](O)[C@H]1[C@@]3(C)CC[C@H](NCCCNCCCCNCCCN)[C@@H](C)[C@@H]3CC[C@@]12C` was 21.7%.
The value for `O=C(Nc1ccc(N2CCNCC2)cn1)c1[nH]ncc1Nc1ncnc2sccc12` was 57.3%; that for `NCCNc1nc2ccccc2c2c(=O)c3cc(F)cc(Cl)c3sc12` was -82.6% (active).
The value for `Cc1ccc(C(=O)c2oc3ccc4c(C)cc(=O)oc4c3c2C)cc1` was 17.8%.
Turning to `Nc1ccccc1-c1ccc(-c2ccc(Cl)cc2)c2c1[nH]c1ccccc12`, the growth is 66.6%.
As for `COc1cccc(C2=NN3C(C2)c2ccccc2OC3c2ccc(/C=C3\SC(=O)NC3=O)cc2)c1` (stereo not given), the growth was 94.6%.
For `O=c1oc2ccc(-c3ccc(F)cc3F)cc2c(=O)n1-c1cccc(C(F)(F)F)c1`, the growth is 3.37% (active).
For `O=c1oc2ccc(F)cc2c(=O)n1-c1ccc(Cl)cc1F` the value was 2.07% (active); for `Cc1ccc(F)cc1NC(=O)c1cc(Cl)ccc1Nc1ccccc1`, 37.1%.
The value for `O=C(CN1C=NC2C(N3CCOCC3)=NC=NC21)c1cccc2ccccc12` (stereo not given) was 102%; that for `CCOc1c(Br)cc(C2C(C(=O)OC)=CN(C)C=C2C(=O)OC)cc1OC` was 61.9%; that for `COc1cccc(/C(C#N)=C/c2nc3c(N4CCOCC4)nc(Cl)nc3n2C)c1` was 16.2%.
The value for `COc1cc(/C=C2\Oc3cc(OCCCN4CCCC4)ccc3C2=O)cc(OC)c1` was 26.3%; that for `O=C(Nc1ccc(Cl)cc1F)c1cc(Br)ccc1O` was 0.131% (active).
On to `CCOc1ccccc1CN1CCc2nc3cc(C(C)(C)C)[nH]n3c(=O)c2C1`, for which the growth was 98.2%.
For `CC1(O)COCCCCOc2c(CN)cccc2NC(=O)c2nc(cnc2N)-c2ccc(cc2)S(=O)(=O)C(C)(C)C1` (stereo not given) the value was -72.7% (active); for `CCN1C(=O)N(CC)C2C1NC(=S)N2/N=C/C=C/c1ccccc1OC` (stereo not given), 15.6%; for `O=C1c2cc(Cl)ccc2Oc2cc([N+](=O)[O-])ccc2N1c1ccc(F)cc1F`, 94.6%.
The value for `COC(=O)c1c2c(c(C)[n+]([O-])c1C)C(=O)C=C(NCc1ccc(F)c(F)c1)C2=O` was -14.9% (active); that for `CCOC(=O)C1(C(=O)OCC)N=C(c2ccccc2)C=C1c1ccccc1` was 93.6%; that for `COc1cc(/C=C2\CN(C)C/C(=C\c3cc(CN4CCCC4)c(O)c(OC)c3)C2=O)cc(CN2CCCC2)c1O` was 48.3%.
Take `Clc1ccc(COc2ccc(Nc3ncnc4onc(-c5ccccc5)c34)cc2)cc1`: the growth was 88.9%.
`O=c1cc(NC2CCN(CCCc3ccccc3)CC2)c2cc(Cl)ccc2o1`: the growth was 0.149% (active).
The value for `OC(c1ccccc1)c1nnc(SCc2ccccc2)n1Cc1ccccc1` (stereo not given) was 108%.
For `CN1CCN(Cc2ccc(C(=O)Nc3cncc(C#Cc4cnc5cccnn45)c3)cc2C(F)(F)F)CC1` the value was 12.7%; for `CN(C)CCCNCc1ccc(-c2ccc(F)c(Cl)c2)o1`, -19.9% (active).
Consider `COc1ccc(CSc2nnc(SCC(=O)Nc3ccc(Cl)cc3)s2)cc1`, for which the growth is 44.8%.
The value for `CCN1CCN(C(=S)SCC(=O)Nc2nc3ccc(C)cc3s2)CC1` was 108%; that for `CC(C)c1ccc(S(=O)(=O)NC(=O)NC2CCCC2)cc1` was 103%.
`O=c1oc2ccc(Br)cc2c(=O)n1-c1ccc(Cl)cc1F`: the growth was -14.7% (active).
